Results reported in ChEMBL document CHEMBL3988442, “University of Dundee, Small-Polar-MMV Screening Library” (2021).
For some of these results: Potency and affinity values are given separately.

What was measured:
Design in all cases: scale not given: direction of the effect not stated beside the values
[1] = molecular target: Protein translocase subunit SecA (Escherichia coli (strain K12)) (UniProt P10408); test: Assay to Identify E. coli SecA ATPase Inhibitors; type: functional; conditions: 30 µM
[2] = molecular target: T1, Ubiquitin-activating enzyme e1, putative (Leishmania donovani (strain BPK282A1)) (UniProt E9BSI1); test: Leishmania donovani Ubiquitin Activating Enzyme (LdE1); type: functional; conditions: 30 µM
T1 sequence (whole entry): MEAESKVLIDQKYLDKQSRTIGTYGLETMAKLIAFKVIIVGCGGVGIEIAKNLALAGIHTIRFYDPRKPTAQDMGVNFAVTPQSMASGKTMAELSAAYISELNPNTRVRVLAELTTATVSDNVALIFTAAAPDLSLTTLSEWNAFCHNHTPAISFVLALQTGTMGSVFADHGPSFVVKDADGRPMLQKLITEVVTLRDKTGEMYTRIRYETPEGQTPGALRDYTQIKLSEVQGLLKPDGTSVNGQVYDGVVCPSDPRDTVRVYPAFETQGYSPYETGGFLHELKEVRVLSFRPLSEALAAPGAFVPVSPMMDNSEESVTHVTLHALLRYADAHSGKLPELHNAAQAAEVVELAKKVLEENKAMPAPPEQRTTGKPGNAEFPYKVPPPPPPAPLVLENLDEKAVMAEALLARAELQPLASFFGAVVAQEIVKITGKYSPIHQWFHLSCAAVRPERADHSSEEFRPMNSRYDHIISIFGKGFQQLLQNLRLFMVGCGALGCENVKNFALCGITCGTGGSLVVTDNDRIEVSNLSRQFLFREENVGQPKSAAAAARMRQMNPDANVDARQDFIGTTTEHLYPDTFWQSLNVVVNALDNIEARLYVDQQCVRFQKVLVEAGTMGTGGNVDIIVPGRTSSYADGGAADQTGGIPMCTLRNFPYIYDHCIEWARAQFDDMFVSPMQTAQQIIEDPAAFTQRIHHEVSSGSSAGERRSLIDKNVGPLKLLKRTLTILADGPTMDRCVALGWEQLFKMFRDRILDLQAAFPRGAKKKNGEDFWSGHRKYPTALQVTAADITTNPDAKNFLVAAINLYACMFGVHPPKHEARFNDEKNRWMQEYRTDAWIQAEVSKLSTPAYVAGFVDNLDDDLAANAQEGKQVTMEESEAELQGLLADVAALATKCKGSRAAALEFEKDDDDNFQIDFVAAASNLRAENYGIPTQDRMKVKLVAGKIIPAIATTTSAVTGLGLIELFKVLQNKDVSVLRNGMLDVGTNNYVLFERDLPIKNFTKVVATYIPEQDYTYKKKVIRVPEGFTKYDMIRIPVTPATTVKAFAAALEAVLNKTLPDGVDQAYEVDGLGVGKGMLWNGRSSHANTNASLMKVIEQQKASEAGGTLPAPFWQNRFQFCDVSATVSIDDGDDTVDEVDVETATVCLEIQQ

[3] = molecular target: AMP-activated protein kinase, AMPK (Homo sapiens) (UniProt P54646+O43741+P54619+Q9UGJ0+Q9Y478+Q13131+Q9UGI9); test: AMP-dependent Kinase enzyme assay. An in vitro enzyme assay that detects ADP turnover that is directly proportional to AMPK activity. This uses naive AMPK that is activated during the assay with MK-8722; type: functional; conditions: 30 µM
[4] = molecular target: Sialic acid-binding Ig-like lectin 9 (Homo sapiens) (UniProt Q9Y336); test: Hs-Siglec9 ALPHAscreen SOP 20170721; conditions: 10 µM
Trypanosoma cruzi = test: Trypanosoma cruzi phosphomannomutase and mannose-1-phosphate guanylyltransferase assay; type: functional; conditions: 10 µM
[5] = molecular target: T2, Arginase-2, mitochondrial (Homo sapiens) (UniProt P78540); test: in vitro enzyme assay to detect the production of urea directly proportional to the activity of Arginase II; type: functional; conditions: 33.3 µM; note: in the data most compounds retested in dose-response had high values
T2 sequence (whole entry): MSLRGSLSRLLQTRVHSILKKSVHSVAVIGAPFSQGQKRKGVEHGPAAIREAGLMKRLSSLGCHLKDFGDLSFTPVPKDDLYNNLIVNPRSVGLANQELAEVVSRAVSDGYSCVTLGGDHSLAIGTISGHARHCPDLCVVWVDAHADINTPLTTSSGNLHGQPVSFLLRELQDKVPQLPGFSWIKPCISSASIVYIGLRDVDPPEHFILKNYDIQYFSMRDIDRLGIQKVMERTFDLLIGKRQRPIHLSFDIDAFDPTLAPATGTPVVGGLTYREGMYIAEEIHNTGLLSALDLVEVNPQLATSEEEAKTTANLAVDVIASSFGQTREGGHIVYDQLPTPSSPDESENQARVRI

[6] = molecular target: T3, Proteasome subunit beta (Trypanosoma cruzi) (UniProt O96673); test: Trypanosoma cruzi proteasome chymotrypsin-like activity (TcProtChymo) assay.; note: in the data most compounds retested in dose-response had high values; type: functional; conditions: 9.37 µM
T3 sequence (whole entry): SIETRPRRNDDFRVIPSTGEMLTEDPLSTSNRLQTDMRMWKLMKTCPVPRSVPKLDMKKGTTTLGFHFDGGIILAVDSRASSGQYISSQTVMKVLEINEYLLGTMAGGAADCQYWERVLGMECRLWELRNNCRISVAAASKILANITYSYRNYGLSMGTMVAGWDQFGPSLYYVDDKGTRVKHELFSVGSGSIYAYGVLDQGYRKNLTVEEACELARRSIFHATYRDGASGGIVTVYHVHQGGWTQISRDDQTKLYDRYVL

Homo sapiens = species on record: Homo sapiens; test: To identify inhibition of the IFN signalling (Jak-Stat) pathway via expression of an eGFP reporter gene under the control of an IFN-stimulated response element (ISRE) containing MxA promoter.; type: functional; conditions: 30 µM
[7] = molecular target: T4, Tyrosyl-tRNA synthetase, putative (Trypanosoma cruzi (strain CL Brener)) (UniProt Q4DSP6); test: Trypanosoma cruzi tyrosyl tRNA synthetase (TcYRS) _High Tyrosine SOP; type: functional; conditions: 30 µM; note: in the data most compounds retested in dose-response had high values
T4 sequence (whole entry): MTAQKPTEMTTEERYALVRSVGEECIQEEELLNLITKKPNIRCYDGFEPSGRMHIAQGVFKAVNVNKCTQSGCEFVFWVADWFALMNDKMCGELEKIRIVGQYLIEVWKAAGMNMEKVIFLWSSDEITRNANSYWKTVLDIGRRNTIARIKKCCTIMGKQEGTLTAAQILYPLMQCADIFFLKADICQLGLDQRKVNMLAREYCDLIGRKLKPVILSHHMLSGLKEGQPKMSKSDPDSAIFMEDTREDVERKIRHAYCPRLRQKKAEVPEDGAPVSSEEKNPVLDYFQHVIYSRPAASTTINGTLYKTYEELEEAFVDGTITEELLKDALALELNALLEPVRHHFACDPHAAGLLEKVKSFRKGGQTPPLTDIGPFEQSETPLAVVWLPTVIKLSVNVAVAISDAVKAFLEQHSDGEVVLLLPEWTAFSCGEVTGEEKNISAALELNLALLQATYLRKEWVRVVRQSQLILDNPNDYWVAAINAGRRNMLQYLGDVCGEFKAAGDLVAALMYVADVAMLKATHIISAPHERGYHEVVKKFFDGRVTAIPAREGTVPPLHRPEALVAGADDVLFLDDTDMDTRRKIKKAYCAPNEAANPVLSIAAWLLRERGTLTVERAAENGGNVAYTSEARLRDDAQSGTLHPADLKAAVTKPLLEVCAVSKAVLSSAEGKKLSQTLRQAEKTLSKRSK

[8] = molecular target: T4, Tyrosyl-tRNA synthetase, putative (Trypanosoma cruzi (strain CL Brener)); test: Trypanosoma cruzi tyrosyl tRNA synthetase (TcYRS) SOP; type: functional; conditions: 30 µM
[9] = molecular target: Chromo domain-containing protein 1 (Saccharomyces cerevisiae (strain ATCC 204508 / S288c) (Baker's yeast)) (UniProt P32657); test: ScCHD-1 Enzyme Inhibition Assay; type: functional; conditions: 30 µM; note: in the data most compounds retested in dose-response had high values
Sequence of Chromo domain-containing protein 1 (Saccharomyces cerevisiae (strain ATCC 204508 / S288c) (Baker's yeast)) (P32657 whole entry, the tested form may be a part): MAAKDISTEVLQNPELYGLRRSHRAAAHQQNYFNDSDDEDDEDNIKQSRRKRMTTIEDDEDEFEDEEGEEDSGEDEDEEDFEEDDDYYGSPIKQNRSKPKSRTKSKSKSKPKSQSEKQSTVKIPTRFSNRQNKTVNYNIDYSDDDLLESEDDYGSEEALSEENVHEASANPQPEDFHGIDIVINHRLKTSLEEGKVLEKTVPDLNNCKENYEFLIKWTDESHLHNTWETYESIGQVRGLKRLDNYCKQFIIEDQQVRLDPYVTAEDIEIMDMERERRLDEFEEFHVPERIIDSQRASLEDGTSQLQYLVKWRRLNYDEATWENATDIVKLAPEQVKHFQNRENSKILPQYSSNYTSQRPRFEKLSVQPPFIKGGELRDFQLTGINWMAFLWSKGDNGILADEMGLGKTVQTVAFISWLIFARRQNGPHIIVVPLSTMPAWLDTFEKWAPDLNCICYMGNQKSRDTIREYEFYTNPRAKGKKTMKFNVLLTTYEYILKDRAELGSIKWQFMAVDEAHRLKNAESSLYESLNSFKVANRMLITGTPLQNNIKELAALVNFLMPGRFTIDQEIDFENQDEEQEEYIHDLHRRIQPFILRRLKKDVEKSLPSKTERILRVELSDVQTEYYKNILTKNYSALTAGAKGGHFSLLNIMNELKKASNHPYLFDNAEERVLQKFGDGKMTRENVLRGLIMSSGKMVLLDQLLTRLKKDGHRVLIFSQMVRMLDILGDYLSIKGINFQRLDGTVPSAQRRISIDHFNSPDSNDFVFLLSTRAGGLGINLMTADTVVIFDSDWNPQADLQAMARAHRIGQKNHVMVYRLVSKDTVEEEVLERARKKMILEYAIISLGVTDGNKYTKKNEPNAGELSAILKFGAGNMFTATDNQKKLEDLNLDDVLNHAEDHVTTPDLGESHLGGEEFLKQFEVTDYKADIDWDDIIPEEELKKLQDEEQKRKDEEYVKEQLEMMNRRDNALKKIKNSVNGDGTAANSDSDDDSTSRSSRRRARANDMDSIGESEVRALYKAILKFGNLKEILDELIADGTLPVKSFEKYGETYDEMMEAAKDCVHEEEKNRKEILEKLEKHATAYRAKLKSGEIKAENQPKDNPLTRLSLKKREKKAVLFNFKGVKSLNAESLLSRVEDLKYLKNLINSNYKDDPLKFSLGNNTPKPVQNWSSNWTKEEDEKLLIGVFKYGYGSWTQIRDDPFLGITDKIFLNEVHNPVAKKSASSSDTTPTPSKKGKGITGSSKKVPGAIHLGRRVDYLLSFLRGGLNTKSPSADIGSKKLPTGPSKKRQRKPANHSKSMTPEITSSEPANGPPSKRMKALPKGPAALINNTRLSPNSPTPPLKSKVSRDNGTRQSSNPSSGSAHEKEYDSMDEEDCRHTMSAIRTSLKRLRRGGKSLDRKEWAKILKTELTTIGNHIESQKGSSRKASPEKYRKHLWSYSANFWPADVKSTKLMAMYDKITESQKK

Sequence of Sialic acid-binding Ig-like lectin 9 (Homo sapiens) (Q9Y336 whole entry): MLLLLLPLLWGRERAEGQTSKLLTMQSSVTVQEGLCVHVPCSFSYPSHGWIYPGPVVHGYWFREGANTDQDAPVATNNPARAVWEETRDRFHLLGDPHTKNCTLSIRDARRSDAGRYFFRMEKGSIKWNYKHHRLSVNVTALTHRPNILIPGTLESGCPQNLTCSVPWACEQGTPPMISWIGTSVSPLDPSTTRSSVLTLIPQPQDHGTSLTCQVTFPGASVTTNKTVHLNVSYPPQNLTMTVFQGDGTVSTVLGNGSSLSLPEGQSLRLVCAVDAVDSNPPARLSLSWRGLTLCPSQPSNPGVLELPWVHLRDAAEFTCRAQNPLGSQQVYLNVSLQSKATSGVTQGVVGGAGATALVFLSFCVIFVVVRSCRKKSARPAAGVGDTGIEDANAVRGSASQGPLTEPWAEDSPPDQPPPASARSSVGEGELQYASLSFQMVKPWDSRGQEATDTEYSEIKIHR
Sequence of Protein translocase subunit SecA (Escherichia coli (strain K12)) (P10408 whole entry): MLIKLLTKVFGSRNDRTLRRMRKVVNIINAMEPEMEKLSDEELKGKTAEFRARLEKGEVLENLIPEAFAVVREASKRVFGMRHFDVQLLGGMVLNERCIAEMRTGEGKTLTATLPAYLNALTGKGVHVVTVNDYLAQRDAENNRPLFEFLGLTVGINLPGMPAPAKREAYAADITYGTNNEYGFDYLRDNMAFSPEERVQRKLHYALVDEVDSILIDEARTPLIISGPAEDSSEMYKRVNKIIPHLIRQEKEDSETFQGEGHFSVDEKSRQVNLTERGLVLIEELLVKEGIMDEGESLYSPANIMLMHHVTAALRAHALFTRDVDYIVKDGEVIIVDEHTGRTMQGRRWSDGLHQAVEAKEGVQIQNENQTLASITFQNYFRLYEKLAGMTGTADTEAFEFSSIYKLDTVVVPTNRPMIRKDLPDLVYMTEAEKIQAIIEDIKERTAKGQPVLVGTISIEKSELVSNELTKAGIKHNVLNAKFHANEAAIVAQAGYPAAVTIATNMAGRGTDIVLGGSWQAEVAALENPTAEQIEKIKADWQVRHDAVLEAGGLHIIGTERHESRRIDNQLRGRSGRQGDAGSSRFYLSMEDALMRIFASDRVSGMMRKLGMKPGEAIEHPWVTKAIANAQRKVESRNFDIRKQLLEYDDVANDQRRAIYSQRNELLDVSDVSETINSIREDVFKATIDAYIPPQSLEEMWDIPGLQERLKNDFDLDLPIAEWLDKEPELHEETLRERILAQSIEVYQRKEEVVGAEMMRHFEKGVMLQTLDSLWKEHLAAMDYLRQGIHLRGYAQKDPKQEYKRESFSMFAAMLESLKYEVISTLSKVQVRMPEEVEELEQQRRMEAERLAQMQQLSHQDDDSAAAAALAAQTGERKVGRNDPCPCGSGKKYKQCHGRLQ

| SMILES | Percent Effect [1] [%] | Percent Effect [2] [%] | Percent Effect [3] [%] | Percent Effect [4] [%] | Percent Effect (Trypanosoma cruzi) [%] | Percent Effect [5] [%] | Percent Effect [6] [%] | Percent Effect (Homo sapiens) [%] | Percent Effect [7] [%] | Percent Effect [8] [%] | Percent Effect [9] [%] |
| --- | --- | --- | --- | --- | --- | --- | --- | --- | --- | --- | --- |
| Cc1cc(C)c(CNC(=O)N2CCCC2c2ccccc2)c(=O)[nH]1 (stereo not given) | -1.29 | -77.2 | 4.12 | 3.59 | 3.59 | 3.23 | 19.4 | -0.586 | 3.12 | 17.7 | -23.8 |
| c1ncn(CC2CN(CC3CCCC3)CCO2)n1 (stereo not given) | -3.42 | 11.4 | -1.94 | -0.971 | -1.54 | 6.24 | 11.8 | 10.9 | 0 | 7.59 | -14 |
| Cc1nc(C2CCCN2C(=O)c2ccccc2)ncc1C(N)=O (stereo not given) | -3.32 | 10.7 | 3.14 | 7.6 | 1.97 | -3.96 | 3.79 | 22.3 | 5.32 | 14.1 | -6.6 |
| Cc1ncsc1CN1C[C@@H]2COC[C@]2(C(=O)NCC2CC2)C1 | -0.435 | 0 | 8.5 | 2.51 | -4.33 | 5.83 | -1.15 | 25.1 | 2.13 | 1.28 | 10.8 |
| Cc1cnn(CCC(=O)N2CCCN(c3cccnn3)CC2)c1 | 1.07 | 3.8 | 1.28 | 0.558 | 1.74 | -0.645 | 13.2 | 12.8 | 2.08 | 5.06 | -16.1 |
| O=C(c1ccc[nH]1)N1CCn2cc(Cn3cncn3)nc2C1 | -0.971 | 2.67 | 2.39 | -2.2 | -3.94 | 3.03 | 11.2 | 13.4 | 3.19 | -1.28 | -3.1 |
| COCCOc1ccccc1CNCc1c(C)nn(C)c1N(C)C | -4.61 | 8.11 | -17.4 | -0.683 | -2.92 | -0.802 | 1.26 | -12 | 5.42 | 11.1 | -4.5 |
| CCC(=O)NCc1cc(Br)c(OC)c(OC)c1 | -7.41 | 5.33 | -0.145 | 4.49 | 4.19 | -9.9 | 5.75 | -1.33 | 1.64 | 11.1 | -3.06 |
| COc1cc(C)sc1C(=O)N1CC(c2cccnc2)C1 | -4.73 | 2.7 | 4.4 | -2.39 | -3.86 | -1.91 | 9.65 | -1.77 | 1.59 | 9.76 | -1.11 |
| COc1ccc(C(C)=O)c(OCC(=O)NC(C)c2ccc(F)cc2)c1 (stereo not given) | -0.739 | 10.8 | -5.53 | 8.21 | 5.77 | 23.6 | 9.19 | -11.8 | 0 | 11.1 | -6.76 |
| CCOCC(O)CN1CCN(C(=O)CC(C)C)CC1 (stereo not given) | -3.57 | 16.2 | -2.25 | 3.53 | -4.62 | 0.401 | 7.39 | 12.1 | 2.46 | 11.1 | -7.14 |
| CSCCC(=O)N1CCC(Oc2cc(C)ccc2F)(C(=O)O)CC1 | -1.39 | -1.39 | -5.71 | -2.17 | -2.43 | -1.32 | 0.351 | -30.7 | -2.1 | 2.56 | 2.79 |
| CN(C)C(=O)CO[C@H]1CN(Cc2ccc(F)cc2)[C@@H]2CCCO[C@H]12 | -4.67 | 10.4 | 1.52 | 9.7 | 4.23 | 2.76 | 15.3 | -1.14 | 5.38 | 11.1 | -1.79 |
| COCC(=O)N1CCCC1c1cc(Nc2nnc(C)s2)nc(C)n1 (stereo not given) | -7.56 | 0 | -6.16 | 10.2 | 7.09 | -3.96 | -2.38 | 8.53 | 4.25 | 8.97 | -5.17 |
| CCCNC(=O)CCC(=O)Nc1ccc(-n2cncn2)c(F)c1 | -7 | 2.63 | -2.96 | 4.31 | -6.2 | -2.68 | -0.501 | 29.1 | -0.49 | 0 | -1.12 |
| Cc1nc2n(n1)CC(NCc1cc(Cl)c3c(c1)OCCCO3)CC2 (stereo not given) | -6.19 | 15.8 | -7.14 | 11.4 | 5.51 | -1.44 | 6.01 | 6.53 | 6.4 | 25.9 | -3.53 |
| CCOCCCNC(=O)c1cc(C(C)C)nc(N2CCCCCC2)n1 | 0.305 | -12 | 4.38 | -7.72 | -5.5 | -16 | 16.3 | 17 | 10.6 | 12.8 | -11.2 |
| Cn1c(Cn2ccnc2)nnc1C1CCN(Cc2cccnc2N)CC1 | -2.31 | -9.72 | 1.79 | -9.15 | -2.62 | 3.53 | 9.12 | -8.94 | 2.1 | 2.56 | -3.65 |
| COc1cc(CN(C(=O)Nc2cccnc2OC)C2CC2)ccc1O | -3.67 | 2.6 | 7.29 | 11.9 | -2.25 | -0.712 | 5.91 | 23.5 | 3.88 | 12.2 | -4.72 |
| CCn1c(Cn2cncn2)nnc1C1CCN(C(=O)CCSC)CC1 | -3.03 | 2.7 | -5.34 | 25.4 | 3.23 | 20.6 | 0.944 | 20.4 | 6.45 | 13.6 | -3.37 |
